Among all 340,000 compounds or so, about 3,300 (0.97%) were called active.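 The calls were made as follows: active = maximum activity change below -70%; inconclusive = maximum activity change from -70% to -50%; inactive = maximum activity change above -50%.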 Shown is part of a subset that was picked to be rich in actives.
% is scaled to controls: 0 for no effect and ±100 for the full control effect.

The subject of this assay is Potassium voltage-gated channel subfamily H member 2, brain isoform KCNH2 3.1 (human). The assay is described as follows: qHTS for Inhibitors of KCHN2 3.1: Mutant qHTS. Conditions: U2OS KCNH2 3.1, thallium flux FluxOr; hits give low values. The text has this: Many antipsychotic drugs that inhibit the neurotransmitter dopamine also bind to hERG1 channel which might help explain their antipsychotic activity but also produces cardiac side effects. The discovery of the novel KCNH2 3.1 isoform offers a potential new target for the development of antipsychotic drugs without cardiac side effects. This proposal will use a high throughput thallium flux assay developed for KCNH2 to screen compounds that modulate the activity of KCNH2 3.1. The wild type KCNH2 channel will also be screened in parallel to help define the selective modulators of this KCNH2 3.1 potassium channel. The resulting compounds will be validated in electrophysiology experiments. The availability of animal models will allow future testing in vivo for effects on memory and other aspects of animal physiology linked with psychosis. NIH Chemical Genomics Center [NCGC] NIH Molecular Libraries Probe Centers Network [MLPCN] MLPCN Grant: MH096539 Assay Submitter (PI): James Barrow, Johns Hopkins University, Lieber Institute for Brain Development
U2OS cells were resuspended in cell media containing 10% fetal calf serum (FCS) at a concentration of 2 million cells / mL. The solution was treated with the mutant (3.1) virus at 1.77 x 10^8 / mL and allowed to incubate at room temperature in the dark. After 4 hours of incubation, DMEM + 10% fetal bovine serum (FBS) was added to the cell solution. Three microliter was then dispensed into a 1536 tissue culture treated black assay plates which were incubated overnight at 37 C. Two microliter of loading buffer (HBSS + HEPES + Red40 dye quencher + FluxOr dye) was added and the assay plates were incubated for 45 min at room temperature in the dark. […] A stimulation buffer was added to the plate and the second kinetic read (2 min) was obtained. The rate constant was calculated from the kinetic reads and normalized to the positive and negative DMSO controls.
For the compound `COc1ccc(C(=O)NCCn2nc(C)cc2C)cc1OC1CCN(C(C)=O)CC1`, the activity change is 12.7% (inactive).

As for `Cc1ccc(S(=O)(=O)N2[C@@H](c3cccc(Cl)c3)C(C(=O)O)=CC[C@H]2c2ccc(Cl)c(Cl)c2)cc1`, the activity change was -2.17% (inactive).

Regarding `Cc1ccn(CC(=O)NC2CCCN(Cc3ccccc3F)C2)n1` (centres undefined), the activity change is 7.86% (inactive).

Consider `CC(=O)Nc1ccc(OCC(O)CN2CCN(c3ccccc3Cl)CC2)cc1` (centres undefined), for which the activity change was -1.41% (inactive). As for `CCC(CC)COC(=O)C1=C(C)NC(=O)NC1c1ccc([N+](=O)[O-])cc1` (centres undefined), the figure is 10.1% (inactive); as for `COCOCCn1cc(CN2CCS(=O)(=O)N(Cc3ccc(-c4cccc(N(C)C)c4)cc3)C(CC(C)C)C2=O)nn1` (centres undefined), -1.27% (inactive). Regarding `Cc1ccc(C(CNC(=O)Nc2cccc(C)c2)N2CCN(C)CC2)cc1` (centres undefined), the activity change was 3.75% (inactive). For `C[C@H]1CN([C@@H](C)CO)S(=O)(=O)c2ccc(-c3cccc(F)c3)cc2O[C@@H]1CN(C)C`, the activity change is -7.52% (inactive). Take `CC1CN(C(=O)CCC(=O)NC2CCN(Cc3ccccc3)CC2)c2ccccc2O1` (centres undefined): the activity change is -0.725% (inactive).

On to `CC(=O)Nc1ccc(C=CC(=O)c2ccc([N+](=O)[O-])cc2)cc1`, for which the activity change was -4.78% (inactive). On to `O=C(Nc1ccc(Cl)cn1)c1ccccc1-c1ccccc1`, for which the activity change is -14.9% (inactive). On to `CCCCNC(=O)CSc1nc2n[nH]c(C)c2c(=N)n1-c1cccc(Cl)c1C`, for which the activity change is -75.1% (active). For `C=CCn1c(SCC(=O)NC23CC4CC(CC(C4)C2)C3)nc(O)cc1=O` the value was 30.9% (inactive). As to `C[C@@H]1CN([C@H](C)CO)C(=O)CCCn2nncc2CO[C@@H]1CN(C)C(=O)OCc1ccccc1`, the activity change was 1.9% (inactive). As for `CCN(CC)C(=O)C1=C(C)N(Cc2ccc(OC)cc2)C(=O)C(CC(=O)NCCCCc2ccccc2)C1` (centres undefined), the figure is -3.76% (inactive); as for `CN(C)/C=C(/C(=O)c1ccccc1Cl)S(C)(=O)=O`, -180% (active); as for `CCOC(=O)c1c(S(=O)(=O)Nc2ccc(CN3CCC(C)CC3)cc2)c(C)n(C)c1C`, -4.58% (inactive). Regarding `COc1cc(OC)cc(C(=O)Nc2ccc(-c3nc4ccccc4o3)c(O)c2)c1`, the activity change was -93.4% (active).

As to `O=C(NCc1ccccc1CN1CCCC1)c1cccc(S(=O)(=O)Nc2ccc(F)cc2)c1`, the activity change was -81.1% (active). On to `O=S(=O)(c1cccc(C(F)(F)F)c1)N1c2ccccc2-n2cccc2C1c1cccnc1` (centres undefined), for which the activity change is -17.4% (inactive). As for `COc1cccc(/C=N/NC(=O)C(=O)N2CCCC2)c1`, the activity change was -74.7% (active). Take `Cc1ccc(Nc2nc(N)nc(CN3CCN(Cc4ccccc4)CC3)n2)cc1Cl`: the activity change was -99.4% (active). As for `CC1(C2CC2)NC(=O)N(CC(=O)N2CCN(c3ccccc3F)CC2)C1=O` (centres undefined), the figure is 3.05% (inactive); as for `O=C(O)c1ccccc1Cc1ccc(F)c2ccccc12`, 1.01% (inactive).

These data come from PubChem BioAssay AID720553 (National Center for Advancing Translational Sciences (NCATS), 2013).
